# Data as given in PMC5540273 (PLoS ONE, 2017).
# “And” between values parts separate entries of the source, which are not always exact repeats. Identical values can stand only once. Like-named read-outs stand apart in the source and are kept apart here.
# Legend:
# HPK1 = conditions: concentration: 1 μM, replicates: in singlicate; n = 1
# HUNK = conditions: concentration: 1 μM, replicates: in singlicate, n = 1
# ICK = conditions: concentration: 1 μM, replicates: in singlicate, n = 1
# IGF1R = conditions: concentration: 1 μM, replicates: in singlicate, n = 1
# IKK-alpha = tested on: T1, IKK-alpha; conditions: concentration: 1 μM, replicates: in singlicate, n = 1
# T1 construct: gene CHUK
# IKK-beta = tested on: T2, IKK-beta; conditions: concentration: 1 μM, replicates: in singlicate, n = 1
# T2 construct: gene IKBKB
# IKK-epsilon = tested on: T3, IKK-epsilon; conditions: concentration: 1 μM, replicates: in singlicate, n = 1
# T3 construct: gene IKBKE
# INSRR = conditions: concentration: 1 μM, replicates: in singlicate; n = 1
# INSR = conditions: concentration: 1 μM, replicates: in singlicate, n = 1
# IRAK1 = conditions: concentration: 1 μM, replicates: in singlicate, n = 1
# IRAK3 = conditions: concentration: 1 μM, replicates: in singlicate; n = 1
# IRAK4 = conditions: concentration: 1 μM, replicates: in singlicate, n = 1
# ITK = conditions: concentration: 1 μM, replicates: in singlicate, n = 1
# [1] = tested on: JAK1(JH1domain-catalytic); conditions: concentration: 1 μM, replicates: in singlicate, n = 1
# [2] = tested on: JAK1(JH2domain-pseudokinase); conditions: concentration: 1 μM, replicates: in singlicate, n = 1
# [3] = tested on: JAK2(JH1domain-catalytic); conditions: concentration: 1 μM, replicates: in singlicate, n = 1
# [4] = tested on: JAK3(JH1domain-catalytic); conditions: concentration: 1 μM, replicates: in singlicate, n = 1
# JNK1 = tested on: T4, JNK1; conditions: concentration: 1 μM, replicates: in singlicate, n = 1
# T4 construct: gene MAPK8
# JNK2 = tested on: T5, JNK2; conditions: concentration: 1 μM, replicates: in singlicate, n = 1
# T5 construct: gene MAPK9
# JNK3 = tested on: T6, JNK3; conditions: concentration: 1 μM, replicates: in singlicate, n = 1
# T6 construct: gene MAPK10
# 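Also: KINOMEscan kinase panel screen.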
smiles,measurement,setting,value
NS(=O)(=O)c1cccc(-c2ccc3ncc(N4CCOCC4)nc3c2)c1 [GSK1535721],%Inh,HPK1,37%
same,%Inh,HUNK,0%
same,%Inh,ICK,0%
same,%Inh,IGF1R,2%
same,%Inh,IKK-alpha,0%
same,%Inh,IKK-beta,0%
same,%Inh,IKK-epsilon,34%
same,%Inh,INSRR,0%
same,%Inh,INSR,7%
same,%Inh,IRAK1,1%
same,%Inh,IRAK3,0%
same,%Inh,IRAK4,11%
same,%Inh,ITK,3%
same,%Inh,[1],8%
same,%Inh,[2],5%
same,%Inh,[3],0%
same,%Inh,[4],0%
same,%Inh,JNK1,3%
same,%Inh,JNK2,0%
same,%Inh,JNK3,0%
COc1cc2c(cc1OCCN1CCN(C)CC1)ncc1c3ccc(C#N)cc3[nH]c21,%Inh,HPK1,11%
same,%Inh,HUNK,0%
same,%Inh,ICK,10%
same,%Inh,IGF1R,0%
same,%Inh,IKK-alpha,44%
same,%Inh,IKK-beta,29%
same,%Inh,IKK-epsilon,70%
same,%Inh,INSRR,0%
same,%Inh,INSR,0%
same,%Inh,IRAK1,97.2%
same,%Inh,IRAK3,84%
same,%Inh,IRAK4,100%
same,%Inh,ITK,38%
same,%Inh,[1],0%
same,%Inh,[2],60%
same,%Inh,[3],52%
same,%Inh,[4],93.4%
same,%Inh,JNK1,19%
same,%Inh,JNK2,0%
same,%Inh,JNK3,0%
Cl.Oc1cccc(Nc2ccnc3cc(-c4ccncc4)ccc23)c1 [GW494601],%Inh,HPK1,37%
same,%Inh,HUNK,11%
same,%Inh,ICK,0%
same,%Inh,IGF1R,13%
same,%Inh,IKK-alpha,23%
same,%Inh,IKK-beta,0%
same,%Inh,IKK-epsilon,20%
same,%Inh,INSRR,0%
same,%Inh,INSR,0%
same,%Inh,IRAK1,22%
same,%Inh,IRAK3,57%
same,%Inh,IRAK4,1%
same,%Inh,ITK,0%
same,%Inh,[1],65%
same,%Inh,[2],0%
same,%Inh,[3],50%
same,%Inh,[4],18%
same,%Inh,JNK1,14%
same,%Inh,JNK2,37%
same,%Inh,JNK3,21%
Cc1cn2c(=O)cc(N3CCOCC3)nc2n1Cc1cccc(Cl)c1Cl [GSK2334006],%Inh,HPK1,30%
same,%Inh,HUNK,9%
same,%Inh,ICK,12%
same,%Inh,IGF1R,0%
same,%Inh,IKK-alpha,7%
same,%Inh,IKK-beta,18%
same,%Inh,IKK-epsilon,3%
same,%Inh,INSRR,28%
same,%Inh,INSR,0%
same,%Inh,IRAK1,0%
same,%Inh,IRAK3,13%
same,%Inh,IRAK4,5%
same,%Inh,ITK,14%
same,%Inh,[1],2%
same,%Inh,[2],0%
same,%Inh,[3],2%
same,%Inh,[4],0%
same,%Inh,JNK1,18%
same,%Inh,JNK2,16%
same,%Inh,JNK3,6%
COc1ccc(CNC(=O)NC2CCN(c3ccnc(Nc4ccc(OC)cc4)n3)C2)cc1 (stereo not drawn) [GSK1379727],%Inh,HPK1,38%
same,%Inh,HUNK,0%
same,%Inh,ICK,0%
same,%Inh,IGF1R,0%
same,%Inh,IKK-alpha,20%
same,%Inh,IKK-beta,10%
same,%Inh,IKK-epsilon,12%
same,%Inh,INSRR,0%
same,%Inh,INSR,0%
same,%Inh,IRAK1,28%
same,%Inh,IRAK3,13%
same,%Inh,IRAK4,4%
same,%Inh,ITK,7%
same,%Inh,[1],16%
same,%Inh,[2],0%
same,%Inh,[3],20%
same,%Inh,[4],0%
same,%Inh,JNK1,32%
same,%Inh,JNK2,19%
same,%Inh,JNK3,9%
CSc1ccc(-c2cc3ncnc(SCC(=O)O)c3s2)cc1,%Inh,HPK1,0%
same,%Inh,HUNK,0%
same,%Inh,ICK,0%
same,%Inh,IGF1R,2%
same,%Inh,IKK-alpha,6%
same,%Inh,IKK-beta,0%
same,%Inh,IKK-epsilon,0%
same,%Inh,INSRR,11%
same,%Inh,INSR,0%
same,%Inh,IRAK1,28%
same,%Inh,IRAK3,0%
same,%Inh,IRAK4,9%
same,%Inh,ITK,0%
same,%Inh,[1],1%
same,%Inh,[2],0%
same,%Inh,[3],0%
same,%Inh,[4],0%
same,%Inh,JNK1,5%
same,%Inh,JNK2,10%
same,%Inh,JNK3,0%
N#Cc1c(N2CCOCC2)sc(-c2ccn[nH]2)c1-c1ccc(Cl)cc1,%Inh,HPK1,0%
same,%Inh,HUNK,16%
same,%Inh,ICK,24%
same,%Inh,IGF1R,0%
same,%Inh,IKK-alpha,10%
same,%Inh,IKK-beta,25%
same,%Inh,IKK-epsilon,0%
same,%Inh,INSRR,0%
same,%Inh,INSR,0%
same,%Inh,IRAK1,20%
same,%Inh,IRAK3,16%
same,%Inh,IRAK4,1%
same,%Inh,ITK,6%
same,%Inh,[1],0%
same,%Inh,[2],29%
same,%Inh,[3],22%
same,%Inh,[4],0%
same,%Inh,JNK1,40%
same,%Inh,JNK2,23%
same,%Inh,JNK3,43%
CC(C)(CN)c1nc(-c2ccc(Cl)c(O)c2)c(-c2ccncc2)[nH]1.O=C(O)C(F)(F)F [SB-477794],%Inh,HPK1,46%
same,%Inh,HUNK; 1 µM,0% and 16%
same,%Inh,ICK; 1 µM,23% and 0%
same,%Inh,IGF1R; 1 µM,0% and 9%
same,%Inh,IKK-alpha; 1 µM,64% and 34%
same,%Inh,IKK-beta; 1 µM,33% and 0%
same,%Inh,IKK-epsilon; 1 µM,10% and 6%
same,%Inh,INSRR,0%
same,%Inh,INSR; 1 µM,23% and 0%
same,%Inh,IRAK1; 1 µM,62% and 44%
same,%Inh,IRAK3,0%
same,%Inh,IRAK4; 1 µM,43% and 0%
same,%Inh,ITK; 1 µM,9% and 0%
same,%Inh,[1]; 1 µM,28% and 15%
same,%Inh,[2]; 1 µM,0% and 2%
same,%Inh,[3]; 1 µM,18% and 8%
same,%Inh,[4]; 1 µM,0% and 28%
same,%Inh,JNK1; 1 µM,41% and 32%
same,%Inh,JNK2; 1 µM,85% and 80%
same,%Inh,JNK3; 1 µM,93.6% and 92.8%
O=c1cc(N2CCOCC2)nc2n(Cc3cccc(F)c3)ccn12 [GSK2297430],%Inh,HPK1,34%
same,%Inh,HUNK,4%
same,%Inh,ICK,0%
same,%Inh,IGF1R,9%
same,%Inh,IKK-alpha,3%
same,%Inh,IKK-beta,5%
same,%Inh,IKK-epsilon,0%
same,%Inh,INSRR,0%
same,%Inh,INSR,0%
same,%Inh,IRAK1,0%
same,%Inh,IRAK3,0%
same,%Inh,IRAK4,1%
same,%Inh,ITK,0%
same,%Inh,[1],8%
same,%Inh,[2],0%
same,%Inh,[3],2%
same,%Inh,[4],0%
same,%Inh,JNK1,21%
same,%Inh,JNK2,13%
same,%Inh,JNK3,0%
O=C(NOCC1CC1)c1ccc(F)c(F)c1Nc1ccc(I)cc1Cl,%Inh,HPK1,12%
same,%Inh,HUNK,0%
same,%Inh,ICK,100%
same,%Inh,IGF1R,0%
same,%Inh,IKK-alpha,46%
same,%Inh,IKK-beta,35%
same,%Inh,IKK-epsilon,0%
same,%Inh,INSRR,0%
same,%Inh,INSR,0%
same,%Inh,IRAK1,0%
same,%Inh,IRAK3,0%
same,%Inh,IRAK4,0%
same,%Inh,ITK,0%
same,%Inh,[1],0%
same,%Inh,[2],0%
same,%Inh,[3],0%
same,%Inh,[4],0%
same,%Inh,JNK1,0%
same,%Inh,JNK2,0%
same,%Inh,JNK3,0%
COc1ccc(S(=O)(=O)NC2CCN(c3cc(C)nc(Nc4cccc(C#N)c4)n3)CC2)cc1.O=C(O)C(F)(F)F [GSK1653539],%Inh,HPK1,38%
same,%Inh,HUNK,2%
same,%Inh,ICK,0%
same,%Inh,IGF1R,0%
same,%Inh,IKK-alpha,0%
same,%Inh,IKK-beta,0%
same,%Inh,IKK-epsilon,49%
same,%Inh,INSRR,0%
same,%Inh,INSR,0%
same,%Inh,IRAK1,0%
same,%Inh,IRAK3,0%
same,%Inh,IRAK4,0%
same,%Inh,ITK,10%
same,%Inh,[1],34%
same,%Inh,[2],0%
same,%Inh,[3],0%
same,%Inh,[4],0%
same,%Inh,JNK1,0%
same,%Inh,JNK2,28%
same,%Inh,JNK3,12%
Cc1c2ccc(N(C)c3ccnc(Nc4cccc(S(N)(=O)=O)c4)n3)cc2nn1Cc1ccccc1.Cl.Cl [GW787226],%Inh,HPK1,76%
same,%Inh,HUNK,30%
same,%Inh,ICK,0%
same,%Inh,IGF1R,34%
same,%Inh,IKK-alpha,0%
same,%Inh,IKK-beta,0%
same,%Inh,IKK-epsilon,2%
same,%Inh,INSRR,58%
same,%Inh,INSR,25%
same,%Inh,IRAK1,0%
same,%Inh,IRAK3,36%
same,%Inh,IRAK4,0%
same,%Inh,ITK,0%
same,%Inh,[1],36%
same,%Inh,[2],26%
same,%Inh,[3],31%
same,%Inh,[4],0%
same,%Inh,JNK1,0%
same,%Inh,JNK2,0%
same,%Inh,JNK3,0%
Fc1ccc(-c2ncn(CCCN3CCOCC3)c2-c2cccnc2)cc1 [SB-211743],%Inh,HPK1,0%
same,%Inh,HUNK,44%
same,%Inh,ICK,0%
same,%Inh,IGF1R,0%
same,%Inh,IKK-alpha,0%
same,%Inh,IKK-beta,0%
same,%Inh,IKK-epsilon,6%
same,%Inh,INSRR,8%
same,%Inh,INSR,4%
same,%Inh,IRAK1,0%
same,%Inh,IRAK3,64%
same,%Inh,IRAK4,0%
same,%Inh,ITK,0%
same,%Inh,[1],20%
same,%Inh,[2],38%
same,%Inh,[3],21%
same,%Inh,[4],0%
same,%Inh,JNK1,26%
same,%Inh,JNK2,0%
same,%Inh,JNK3,0%
NS(=O)(=O)c1cccc(-c2ccc3nccc(-c4cccc(S(N)(=O)=O)c4)c3c2)c1 [GW867253],%Inh,HPK1,0%
same,%Inh,HUNK,17%
same,%Inh,ICK,0%
same,%Inh,IGF1R,0%
same,%Inh,IKK-alpha,0%
same,%Inh,IKK-beta,0%
same,%Inh,IKK-epsilon,0%
same,%Inh,INSRR,6%
same,%Inh,INSR,0%
same,%Inh,IRAK1,12%
same,%Inh,IRAK3,0%
same,%Inh,IRAK4,0%
same,%Inh,ITK,0%
same,%Inh,[1],0%
same,%Inh,[2],38%
same,%Inh,[3],8%
same,%Inh,[4],0%
same,%Inh,JNK1,30%
same,%Inh,JNK2,5%
same,%Inh,JNK3,0%
[2H]C([2H])(c1cccc(C(F)(F)F)c1C)n1ccn2c(=O)nc(N3CCOCC3)cc12 [GSK2336394],%Inh,HPK1,27%
same,%Inh,HUNK,6%
same,%Inh,ICK,8%
same,%Inh,IGF1R,0%
same,%Inh,IKK-alpha,10%
same,%Inh,IKK-beta,16%
same,%Inh,IKK-epsilon,13%
same,%Inh,INSRR,0%
same,%Inh,INSR,2%
same,%Inh,IRAK1,16%
same,%Inh,IRAK3,0%
same,%Inh,IRAK4,16%
same,%Inh,ITK,17%
same,%Inh,[1],18%
same,%Inh,[2],0%
same,%Inh,[3],0%
same,%Inh,[4],0%
same,%Inh,JNK1,21%
same,%Inh,JNK2,23%
same,%Inh,JNK3,9%
